GLD-1 TGE inh: GLD-1-TGE RNA interaction inhibition (C. elegans). purified GLD-1 + fluorescein TGE RNA, fluorescence polarization. inhibition, % at 5.96 µM. hit rate 0.44% among 320,000. AID 2280;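 active means percent inhibition above a per-plate cutoff, the plate mean of test compounds plus 3 SD, cut at about 30% in these data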;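 further: 0% = DMSO wells with GLD-1 and probe and 100% = wells lacking GLD-1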
Target sequence (Q17339 whole entry, looked up): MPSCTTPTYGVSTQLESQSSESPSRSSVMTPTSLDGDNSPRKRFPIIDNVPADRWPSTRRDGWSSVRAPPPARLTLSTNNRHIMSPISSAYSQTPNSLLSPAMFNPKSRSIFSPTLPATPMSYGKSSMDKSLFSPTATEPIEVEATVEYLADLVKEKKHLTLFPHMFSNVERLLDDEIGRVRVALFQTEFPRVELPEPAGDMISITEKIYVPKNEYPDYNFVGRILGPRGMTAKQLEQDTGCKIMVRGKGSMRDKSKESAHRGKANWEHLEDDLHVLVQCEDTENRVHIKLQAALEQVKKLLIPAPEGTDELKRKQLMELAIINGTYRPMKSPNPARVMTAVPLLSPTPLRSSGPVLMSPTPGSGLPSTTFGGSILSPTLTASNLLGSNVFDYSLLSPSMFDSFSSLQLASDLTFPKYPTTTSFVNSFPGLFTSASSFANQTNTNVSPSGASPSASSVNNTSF
MCL1-BIM inh: inhibitors of human MCL1 binding to BIM-BH3 peptide. AID 2057. GST-MCL1 / FITC-Bim-BH3 fluorescence polarization. hit rate 0.68% among 320,000. inhibition, % at 10.9 µM. Q07820;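 active means inhibition above the mean inhibition of all tested compounds plus 3 SD, set per campaign, cut at about 40% in these data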;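 further: 0% = DMSO wells and 100% = unlabeled Bim-BH3 peptide control; higher means more loss of mP so more displacement of Bim peptide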
MEX-5 binding: C. elegans MEX-5 TCR-2 RNA binding activity; activity score (negative = inhibition of binding), % at 10 µM; hit rate 0.38% among 300,000; AID 1832; Q9XUB2; MEX-5/FITC-TCR2 RNA binding, fluorescence polarization; stronger effect = lower value;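 active means inhibition past about -25% in most replicates, and total fluorescence under double the plate's negative control median, limit read from the data; inconclusive means replicates evenly split on the limit, or fluorescence at least double controls; inactive means too little inhibition in most replicates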;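 further: 0% = DMSO and -100% = 5 µM competing unlabeled TCR2 RNA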
E coli Lon inh: inhibits E. coli Lon protease; purified E. coli Lon protease, fluorescence polarization; inhibition, % at 7.94 µM; hit rate 0.42% among 360,000; AID 602123; in the data active means inhibition above about 13%, passing the limit was not always enough;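 further: 0% = enzyme with probe and DMSO and 100% = no enzyme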
Bcl-xL primary: blocks human Bcl-xL binding to Bim BH3 peptide. hit rate 0.7% among 320,000. AID 2129. GST-Bcl-xL / FITC-Bim BH3 peptide fluorescence polarization. inhibition, % at 10.9 µM. Q07817;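 active means inhibition above the mean of all tested compounds plus 3 SD, cutoff set per campaign, cut at about 30% in these data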;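 further: 0% = DMSO wells and 100% = unlabeled Bim-BH3 peptide competitor; inhibitors lower millipolarization by displacing the labeled peptide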
Target sequence (Q07817 whole entry, looked up): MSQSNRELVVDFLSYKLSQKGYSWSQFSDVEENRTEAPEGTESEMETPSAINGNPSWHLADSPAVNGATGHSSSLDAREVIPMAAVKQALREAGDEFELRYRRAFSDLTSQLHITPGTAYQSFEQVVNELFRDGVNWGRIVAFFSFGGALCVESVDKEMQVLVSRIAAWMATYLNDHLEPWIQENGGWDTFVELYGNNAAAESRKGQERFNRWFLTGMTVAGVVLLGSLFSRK
E coli Lon conf: confirmation of E. coli Lon protease inhibitors. AID 602230. inhibition, % at 7.94 µM. hit rate 31% among 1,400. shares compounds with E coli Lon inh. purified E. coli Lon, fluorescence polarization; in the data active means inhibition above about 16%;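 further: 0% = enzyme with probe and DMSO and 100% = no enzyme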
The depositor's hits bear a star; ? = inconclusive; . = not tested or not shown. A selection: hits, their analogues and other compounds. The true share with any hit is near 1.4%.

SMILES | GLD-1 TGE inh | MCL1-BIM inh | MEX-5 binding | E coli Lon inh | Bcl-xL primary | E coli Lon conf
O=C(Cc1sc(-c2ccccc2)nc1-c1ccccc1)Nc1ccccc1 | 6.7 | -5.2 | 0.9 | 15.6* | 3.1 | 8.7
Clc1ccc(/C=N/NC2=Nc3cccc4cccc2c34)cc1 | 9.8 | 31.8 | -7.0 | -11.0 | 24.9 | .
CCOC(=O)c1c(N)sc2c1CCN(CCc1ccccc1)C2 | -19.9 | -3.2 | 0.0 | -43.2 | -1.2 | .
CCCNS(=O)(=O)c1ccc2c(c1)n(C)c(=O)n2C | 5.1 | 6.5 | -0.3 | 16.2* | 6.4 | -4.5
O=C(N/N=C(\c1ccccc1)c1cccnc1)c1cccc(F)c1 | -1.9 | -3.9 | -0.3 | 0.2 | 1.6 | .
Cc1cc(C)c(NC(=O)C(C)N2CCCCCC2)c(C)c1 (configuration not stated) | 9.4 | -2.3 | -2.9 | 71.4* | 2.0 | -5.5
CCC(=O)NCCn1ccc2ccccc21 | 0.4 | 3.2 | -2.6 | -5.4 | 1.8 | .
CC(=O)C(Cc1ccccc1)NC(=O)CN1CCN(Cc2ccccc2)CC1 (configuration not stated) | 0.8 | -6.0 | 0.9 | -8.0 | -15.2 | .
CC(C)CC(NC(=O)OC(C)(C)C)C(=O)O (configuration not stated) | 2.7 | -3.3 | -1.7 | 18.6* | 4.5 | -6.3
COC(=O)[C@@]1(Sc2ccc(C)cc2)CC(=O)N(C(=O)CCc2ccccc2)[C@@H]1c1ccccc1 | . | . | . | -0.6 | . | .
CCOc1ccc(C(C(=O)NC2CCCCC2)N(C(=O)c2csnn2)C2CC2)cc1 (configuration not stated) | 2.2 | -9.4 | 2.7 | 24.1* | -0.2 | 6.7
CCc1ccccc1NC(=O)CCc1c(C)nc(SC)nc1C | 0.3 | -8.4 | -3.3 | -2.1 | -0.6 | .
COc1ccc(N2CCN(CC(O)COc3cc(C)ccc3C)CC2)cc1 (configuration not stated) | 3.8 | 6.4 | 1.4 | 3.4 | 6.0 | .
Cc1c(S(=O)(=O)c2ccccn2)c(N)n(Cc2ccccc2Cl)c1C | 10.7 | 26.5 | -4.4 | -22.1 | 20.6 | .
Cc1cccn2c(=O)c(/C=C(\C#N)S(=O)(=O)c3ccccc3)c(N3CCN(C)CC3)nc12 | 6.8 | 11.0 | -7.0 | 8.6 | 11.9 | .
O=C(NCc1ccc(F)cc1)c1cc(C2CCCN(C(=O)c3ccc4ccccc4c3)C2)on1 (configuration not stated) | . | . | . | -3.2 | . | .
Cc1cc(C(=O)CSc2nnc(-c3ccncc3)n2-c2ccccc2)c(C)n1C | 16.2 | 10.2 | -0.6 | 18.7* | 12.0 | -73.2
Cn1c(-c2ccc(F)cc2)cnc1SCC(=O)N1CCCc2ccccc21 | 2.9 | -9.2 | -0.5 | 19.3* | 3.8 | 2.4
CCOC(=O)C(C)Sc1nnc(Cc2cc(=O)[nH]c(=O)[nH]2)n1-c1ccc(Cl)cc1 (configuration not stated) | 24.3 | 11.9 | -4.5 | 23.9* | 18.4 | 7.9
CC(C)Cn1c(NCCN(C)C)nc2c1c(=O)[nH]c(=O)n2C | 3.7 | -0.5 | -0.3 | 23.8* | 3.4 | 0.8
COc1ccc(-c2nc(-c3ccccc3)nc(N3CCN(C)CC3)c2C#N)cc1 | 3.3 | -2.1 | -1.4 | 0.2 | 3.9 | .
Cc1nc(C)c(CC(=O)N/N=C/c2ccc(O)cc2)c(=O)[nH]1 | 4.3 | 2.4 | 0.3 | -1.1 | 3.2 | .
COc1ccc(N=Cc2cc(Cc3ccccc3Cl)cc([N+](=O)[O-])c2O)cc1OC | 5.8 | -18.1 | -2.4 | -9.7 | -11.5 | .
O=C(NCC1CCCO1)c1cc2ccccc2oc1=O (configuration not stated) | -2.8 | 0.9 | -1.1 | 3.8 | 2.8 | .
O=C1c2ccc3c4c(ccc(c24)C(=O)N1CCCCO)C(=O)N(CCCCO)C3=O | . | . | -12.2 | 49.8* | . | 50.5*
SMILES | GLD-1 TGE inh | MCL1-BIM inh | MEX-5 binding | E coli Lon inh | Bcl-xL primary | E coli Lon conf
O=C(Cc1cccc2ccccc12)Nc1nc2ccccc2[nH]1 | 7.3 | -0.3 | -2.4 | 64.8* | -1.4 | 3.4
Cc1ccc(N(CC(=O)NC2CCCCC2)C(=O)CNC(=O)c2cccs2)cc1 | -0.7 | 1.6 | 2.4 | -10.8 | -0.2 | .
CCCCN(C(=O)C1=COCCO1)c1c(N)n(CCC)c(=O)[nH]c1=O | 10.4 | 10.9 | -2.3 | -1.1 | 11.6 | .
COc1ccc(C2C3=C(CC(C)(C)CC3=O)Oc3ncn4nc(-c5ccccc5)nc4c32)cc1 (configuration not stated) | . | . | . | 25.6* | . | -5.5
CCOC(=O)C1CCCN(C(=O)c2ccc(S(=O)(=O)Nc3ccccc3OC)cc2)C1 (configuration not stated) | 4.4 | 2.1 | . | 21.5* | 3.1 | -10.6
COC(=O)C(C)Sc1nnc(Cc2cc(=O)[nH]c(=O)[nH]2)n1-c1ccc(Cl)cc1 (configuration not stated) | 27.3 | 20.6 | -15.2 | 37.2* | 20.5 | 8.1
Cc1cc(NC(=O)COC(=O)c2cc(S(=O)(=O)N3CCOCC3)ccc2N2CCCCC2)no1 | -2.6 | -10.8 | 3.1 | 53.7* | -8.0 | 9.4
Cc1ccc(-c2cc(C(F)(F)F)c(C#N)c(=O)[nH]2)cc1 | 3.1 | 19.7 | 0.0 | -0.3 | 4.9 | .
CC(C)CCNC(=O)CN(Cc1ccccc1Cl)C(=O)CCC(=O)Nc1ccccn1 | -1.3 | 7.8 | 1.9 | -1.8 | 5.2 | .
O=C1CCCc2ccccc2N1Cc1ccc(Cl)cc1Cl | 0.1 | -5.9 | 2.3 | 18.0* | -1.8 | -0.6
COC(=O)C1=C(C)NC(=S)N(C(C)=O)C1c1ccccc1 (configuration not stated) | -2.1 | 8.9 | -0.2 | 17.5* | -1.2 | 20.5*
Cc1ccc(S(=O)(=O)NNC(=S)Nc2ccccc2)cc1 | -2.5 | 9.5 | -1.6 | 21.5* | 2.0 | -5.8
Cc1cc(Br)cn2c(Cc3ccsc3)c(-c3ccc(Cl)cc3)nc12 | . | . | . | 17.2* | . | 30.5*
Cc1cc(C)c2c(c1)-c1cc(C)nn1C(c1ccc3c(c1)OCO3)N2 (configuration not stated) | 8.3 | 4.3 | 2.0 | 20.8* | 4.3 | -1.1
CCn1c(CNC(=O)c2ccco2)nnc1SCC(=O)Nc1cc(F)ccc1C | 2.0 | -0.1 | -0.1 | -11.5 | 1.5 | .
COc1ccc(NC(=O)CCC(=O)c2cc(C)sc2C)cc1 | . | . | . | -0.4 | . | .
COc1ccc2cc(C#N)c(N3CCOCC3)nc2c1 | -5.0 | 5.0 | -10.8 | -11.1 | 8.1 | .
CSCCC(NC(=O)COc1ccccc1)C(=O)N1CCN(c2ccccc2O)CC1 (configuration not stated) | 7.0 | -4.0 | -2.9 | 71.0* | 3.2 | -6.7
C[C@H](NC(=O)[C@@H]1CSC2c3ccccc3C(=O)N21)C(=O)NCCc1ccc(F)cc1 (some centres not stated) | 5.7 | 4.4 | -0.7 | 23.0* | 3.7 | -3.2
O=C1C2C3c4ccccc4C(c4ccccc43)C2C(=O)N1Cc1ccco1 (configuration not stated) | 3.2 | 6.9 | -1.1 | 20.4* | 4.5 | 4.1
CCOC(=O)/C(C#N)=C(C)/C=C1\Sc2ccccc2N1CC | -146.6 | 6.1 | ? | 42.2* | 7.4 | -261.1
COc1cc(-c2nc3ccc(C)cn3c2NCc2ccccc2)ccc1-c1cccc(Cl)c1 | 4.9 | . | . | -13.1 | . | .
Cn1nc(C(=O)Nc2ccccc2)c2c1-c1ccccc1S(=O)(=O)C2 | 0.1 | 1.0 | -2.3 | -5.0 | 16.0 | .
O=C(NC1CCCCC1)c1cc(S(=O)(=O)N2CCCCC2)ccc1N1CCOCC1 | 5.2 | -1.1 | . | 20.5* | -0.7 | -2.3
Cn1c(O)c(N=NC(=O)CNC(=O)c2cccnc2)c2ccccc21 | 4.5 | 8.0 | -3.8 | 18.6* | 2.7 | 2.9
O=C(Nc1nc2c(Br)cccc2s1)C1CC1 | 1.1 | -3.2 | -1.5 | 23.1* | 4.2 | 81.0*
CN(C(=O)COC(=O)c1cc2c(s1)CCCCC2)c1ccccc1 | 1.1 | -0.3 | 0.2 | 29.6* | -0.9 | 2.3

High-throughput results: PubChem BioAssay, several laboratories
